FMDV inh: blocks foot and mouth disease virus; FMDV antiviral cell-based qHTS; Potency, µM (series often up to 57.9 µM), for inactives: at the highest dose activity change, negative = inhibition, most hits filed as inhibitors; 410,000 tested, 1.2% active; AID 1159524; calls by dose curve; tested in HEK293T cells; also: read-out not given here; potency is read from the fitted curve at half-maximal effect; % is scaled to controls: 0 for no effect and ±100 for the full control effect; nearly all actives have a fitted effect of over 45% in size
Shiga inhibitor: blocks Shiga toxin action in Vero cells; inhibition, % at 38.7 µM; Vero cells, Shiga toxin protein synthesis inhibition reporter; 290,000 tested, 9.2% active; in the data active = inhibition mostly above about 28%, no sharp cut-off; inactive = mostly below about 43%; also: 0% is about no effect
HCV inh: blocks hepatitis C virus; Huh7.5.1 HCVcc-Cre infection, luciferase reporter, 44 h; Potency, µM (highest dose often 41.8 µM), for inactives: at the highest dose activity change, negative = inhibition, hits mostly inhibitors; 340,000 tested, 3.4% active; AID 651820; active = well fitted inhibition curve with a large enough effect; inconclusive = small, poorly fitted or top-dose-only effect, or another doubt; inactive = no such curve, though single readings can be large or run the other way; also: potency is read from the fitted curve at half-maximal effect; % is scaled to controls: 0 for no effect and ±100 for the full control effect
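After 44 h co-culture of compound, cells and HCVcc-Cre (~0.5 moi), substrate is added for 15 min at room temperature and luciferase measured over 15 sec. Cells were seeded at 1,000/well and pre-cultured 4 h.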
MARV entry inh: Marburg virus entry inhibition; Potency, µM (series often up to 37.8 µM), without a hit: at the top dose activity change, negative = inhibition, hits mostly inhibitors; Marburg virus pseudotyped entry inhibition, cell reporter; AID 540276; 300,000 tested, 1.8% active; calls by dose curve; tested in HEK293 cells; also: potency is read from the fitted curve at half-maximal effect; % is scaled to controls: 0 for no effect and ±100 for the full control effect
CHX counter: counter-screen hit for Shiga toxin inhibitors, cycloheximide; cell reporter, cycloheximide protein synthesis inhibition counterscreen; max response, %; 300,000 tested, 12% active; AID 2314; in the data active = max response mostly above about 13%, no sharp cut-off; inactive = mostly below about 14%; also: read at 38.3 µM for the half of the compounds with a filed dose; 0% is about no effect
Lassa entry inh: inhibitors of Lassa virus binding or cell entry; 300,000 tested, 1.2% active; Potency, µM (doses to about 37.9 µM), inactives show top-dose activity change, negative = inhibition, hits mostly inhibitors; Lassa virus pseudotype entry inhibition, cell reporter; calls by dose curve; tested in HEK293 cells; also: potency is read from the fitted curve at half-maximal effect; % is scaled to controls: 0 for no effect and ±100 for the full control effect; nearly all actives have a fitted effect of over 50% in size
An asterisk follows results filed as active; ? = inconclusive; . = no result shown; ! = a repeat was not active; [ ] = dose if it differs, or a comment. Only some compounds are listed: those with a hit (about 13% of all), similar ones and a draw of the others.

SMILES | FMDV inh | Shiga inhibitor | HCV inh | MARV entry inh | CHX counter | Lassa entry inh
Cc1noc(C(=O)Nc2ccc(F)cc2F)c1Cl | 18.9% | 43.6 | 13.7% | 12.9%[46.1 µM] | 31.3* | 17.0%[46.1 µM]
O=C(COC(=O)c1n[nH]c2ccccc12)Nc1ccc([N+](=O)[O-])cc1 | 25.1% | 22.7* | 28.4% | 20.1% | 10.5 | ?
O=C(O)c1cc2nc(-c3cccs3)cc(C(F)(F)F)n2n1 | 4.3% | 9.1 | 23.1% | -18.7%[46.1 µM] | -1.6 | 12.2%[46.1 µM]
CC(C)NC(=O)N1CCCN(c2nc3ccc(Cl)cc3s2)CC1 | -27.2% | 37.4 | 3.98µM* | -22.8% | 32.3* | -3.3%
COc1cccc(NC(=O)c2ccc(S(=O)(=O)NCc3cccnc3)cc2)c1 | 0.0% | 1.8 | 10µM* | -31.3%[46.1 µM] | -2.9 | ?
CC(=O)c1ccc2c(c1)C1C(Cl)C(Sc3ccccc3[N+](=O)[O-])CC1C(C(=O)O)N2 (centres undefined) | -23.0% | -8.0 | 35.5µM* | 0.1% | -3.2 | 0.8%
Cc1ccc(S(=O)(=O)N(CC(=O)NCc2ccco2)C2CCCCC2)cc1 | . | 10.1 | 3.55µM* | -13.0% | 4.1 | -19.7%
Nc1nc(SCC(=O)c2cccc([N+](=O)[O-])c2)n[nH]1 | -17.2% | 3.5 | ? | 6.3% | -2.1 | 3.4%
CCCCC(=O)Nc1nnc(/C=C/c2ccc(OC)cc2)s1 | 15.8% | -6.2 | 1.7% | . | -1.1 | .
COc1cccc(NC(=O)c2csc3c2CCCC3)c1 | 44.0% | 104.1* | -26.9% | ? | 40.4* | -7.7%
O=C(NN=C1CCCCCCC1)c1ccccn1 | 36.7% | 39.4 | 8.6% | ? | 23.5* | 7.5%
O=C(N/N=C\c1ccc2c(c1)OCO2)c1ccco1 | -2.5% | 59.3* | 0.1% | ? | 28.5* | ?
Cc1ccc(C(=O)Nc2ccccc2Oc2ccccc2)o1 | -10.4% | . | -0.1% | . | . | .
Cn1cc(Cl)c(C(=O)OCC(=O)Nc2nc(-c3ccc(Br)cc3)cs2)n1 | -18.2% | 65.4* | -19.8% | ? | 21.8* | -29.2%
COC(=O)C1=C(c2cccc(OCc3ccccc3)c2)C[C@@H]2CC[C@H]1N2C(=O)NCc1ccc(C(C)(C)C)cc1 | -9.5% | . | 25.1µM* | . | . | .
CC(=O)Nc1ccc2c(c1)Cc1c-2cc(Br)c(N)c1Br | 29.9% | . | 11.2µM* | ? | . | 19.7%
Cc1ccc(C(=O)Nc2cccc(Oc3ccccc3)c2)o1 | 21.2% | 34.0 | ? | -20.2% | 30.2* | ?
COc1ccc(S(=O)(=O)NC(CCSC)C(=O)NC2CCCCC2)cc1 (centres undefined) | 2.8% | 13.7 | -12.6% | -12.5%[46.1 µM] | 7.5 | ?
COc1ccc(C(=O)Nc2ccccc2NC(=O)c2ccco2)cc1OC | -17.9% | -3.1 | -3.5% | 0.4% | 0.7 | -21.2%
Cc1ccc(C2CC(C(F)(F)F)n3nc(C(=O)NCc4c(C)nn(C)c4C)c(Cl)c3N2)cc1 (centres undefined) | 25.1µM* | -1.2 | 8.91µM* | 11.6µM*! | -3.4 | ?
CCC(=Nc1ccc2c(c1)CCC2)c1c(O)n(C2CCCCC2)c(=O)[nH]c1=O | -5.0% | -10.5 | 0.9% | -0.4% | 1.5 | ?
CC(Cl)C(=O)NNc1cccc(Cl)n1 (centres undefined) | -24.7% | -3.2 | 17.7% | ? | 19.2 | -0.1%
CN(C)S(=O)(=O)c1cccc(NC(=O)c2ccc(S(=O)(=O)N3CCCC3)cc2)c1 | 0.0% | . | 10µM* | 0.5% | . | 0.6%
COc1ccc(-c2c(C)nc3c(-c4ccccn4)cnn3c2N)cc1 | 0.0% | 96.3* | ? | ? | 59.5* | ?
Oc1ccc(-c2n[nH]c(=S)n2-c2ccc3c(c2)OCCO3)c(O)c1 | 2µM* | 35.1* | -25.4% | ? | 17.1* | ?
SMILES | FMDV inh | Shiga inhibitor | HCV inh | MARV entry inh | CHX counter | Lassa entry inh
O=C(N/N=C1\CCCCc2ccccc21)c1ccccn1 | 41.3% | 89.9* | 13.1% | ? | 44.0* | ?
CCOc1ccc(CCNC(=O)CCC(=O)N2CCOc3ccc(C)cc32)cc1OCC | -19.3% | -5.8 | ? | . | -1.2 | .
O=[N+]([O-])c1ccccc1N/N=C\c1ccccc1F | 41.4% | 50.9* | 1.6% | ? | 48.3* | -15.7%
CCOC(=O)C1CCN(CC(=O)Nc2c(C(=O)OC)[nH]c3ccccc23)CC1 | . | -2.3 | . | . | -3.4 | .
O=C1CCc2cc(S(=O)(=O)NC(C(=O)N3CCN(c4ccccn4)CC3)c3ccccc3)ccc2N1 (centres undefined) | -17.2% | -8.3 | -16.0% | . | -1.9 | .
COCCNC(=O)c1cc2cc3ccc(OC)cc3nc2o1 | 27.9% | 49.5 | 8.7% | . | 41.7* | .
CCOc1ccc(-c2nc(CSc3nnc(C)s3)cs2)cc1OC | -12.5% | 89.2* | ? | 0.3%[46.1 µM] | 37.1* | -11.1%
CCOC(=O)CC(=O)CSc1nc2c(cc1C#N)CCCCC2 | 57.3% | 83.6* | -19.9% | ? | 46.1* | -25.0%
O=[N+]([O-])c1ccccc1-c1cc(-c2ccccc2O)n[nH]1 | 13.0% | 69.1* | 0.2% | ? | 74.8* | ?
COCc1c(C#N)c(NCCc2ccccc2)nc(C)c1[N+](=O)[O-] | -17.5% | 14.3 | -9.1% | -10.7% | 9.2 | 0.8%
O=C(Cn1cc(S(=O)(=O)Cc2ccccc2F)c2ccccc21)N1CCOCC1 | -6.8% | 4.9 | 4.3% | ? | 11.8 | -3.5%
Cc1c(N)cccc1-n1cccc1 | 4.9% | 4.0 | -6.0% | -10.6%[46.1 µM] | -2.5 | .
Cc1c(NC(=S)NC(C)(C)C)c(=O)n(-c2ccccc2)n1C | 16.2% | 13.4 | 20.5% | -23.9%[46.1 µM] | 5.5 | 1.8%
CSc1ccccc1OCc1cc(C(=O)N(C)C(C)c2ccccn2)no1 (centres undefined) | 34.6% | 15.8 | . | -7.4% | 11.4 | ?
O=C(Nc1cccc(Br)c1)c1ccc(Cl)c(S(=O)(=O)N2CCOCC2)c1 | . | 35.4 | 3.98µM* | ? | 21.3* | ?
CCCNC(=O)c1onc(CSc2ccc(Cl)cc2)c1C(=O)NCC1CC1 | -2.8% | . | ? | . | . | .
COc1ccc(C(=O)Nc2nnc(C(C)C)s2)cc1OC | 28.7% | . | . | ? | . | ?
C[C@H]1C[C@@H](C)O[C@@]2(C1)C(=O)N(CC1CC1)c1ccccc12 | . | . | . | -21.5%[14.2 µM] | . | .
N#CCC1c2ccccc2CCN1C(=O)Nc1ccc(Cl)cc1 (centres undefined) | 12.1% | -4.1 | ? | 10.4% | -3.5 | 4.3%
COC(=O)CN1C(=O)S/C(=C/c2cc(C)n(C)c2C)C1=O | 62.9% | 35.4* | -3.9% | ? | 28.3* | 0.7%
Cn1c(/C=N/NC(=O)c2ccccc2)nc2ccccc21 | . | 75.3* | -14.5% | ? | 30.6* | ?
O=C(NC(=S)Nc1cccc(NC(=S)NC(=O)c2ccccc2)c1)c1ccccc1 | 16.5% | . | ? | ? | . | -14.8%[46.1 µM]
CN(C)C=Nc1ccc2nc3c(cc2c1)[nH]c1ccccc13 | -23.6% | 73.8* | ? | . | 38.9* | .
CC(C)Sc1nc(N2CCOCC2)c2c(c1C#N)CC(C)(C)N(C)C2 | -29.2% | 15.3 | -14.0% | ? | -3.9 | -5.6%
CCOC(=O)N1CCN(C(=O)/C=C/c2ccc(OC)cc2)CC1 | 0.0% | -2.0 | 10.9% | . | 10.3 | .
COc1ccccc1/C=C/c1nc(S(=O)(=O)c2ccccc2)c(N2CCC(C(N)=O)CC2)o1 | 1.2% | 5.5 | ? | . | 11.6 | .
NC(=O)COc1ccc(NC(=O)OCc2ccccc2)cc1 | 50.2% | 35.7* | -5.0% | 7.4% | 23.6* | 28.7%
CCCN(CC(=O)Nc1ccccc1C)C(=O)CCNC(=O)c1ccccc1Cl | 3.8% | . | 17.8% | 9.5%[46.1 µM] | . | -14.3%
CC1CCCN(c2ccc(C(=O)NCc3ccc4c(c3)OCO4)cc2[N+](=O)[O-])C1 (centres undefined) | ? | 2.4 | ? | 1.6% | -2.4 | -5.0%
Cc1cc(=O)oc2cc(OCC(=O)Nc3nnc(C(C)C)s3)ccc12 | 7.5% | -19.9 | -1.8% | -11.1% | -3.9 | 8.6%

Assay outcomes from PubChem BioAssay.
